In PubChem BioAssay AID1851 (National Center for Advancing Translational Sciences (NCATS), 2009):
“And” between values parts separate entries of the source, which are not always exact repeats. Equal values may be shown once. Screen size: about 16,000 compounds; about 5,700 (36%) were called active. About 24% were inconclusive and are not listed. This is one part of the list. A number with no mark means an inactive call. Calls follow the shape of the dose curve; as a rule, active = well fitted curve in the direction sought with a large enough effect; inconclusive = small, poorly fitted or top-dose-only effect, or effect the other way; inactive = no such curve, though single readings can be large or run the other way.

target: Cytochrome P450 1A2 (Homo sapiens) (UniProt P05177); experiment: Cytochrome panel assay with activity outcomes; settings: recombinant CYP, pro-luciferin dealkylation, luminescence, p450-cyp1a2; series mostly up to 57.1 µM; activity, negative = inhibition: at the top concentration
% is scaled to controls: 0 for no effect and ±100 for the full control effect.

Sequence of Cytochrome P450 1A2 (Homo sapiens) (P05177 whole entry, looked up): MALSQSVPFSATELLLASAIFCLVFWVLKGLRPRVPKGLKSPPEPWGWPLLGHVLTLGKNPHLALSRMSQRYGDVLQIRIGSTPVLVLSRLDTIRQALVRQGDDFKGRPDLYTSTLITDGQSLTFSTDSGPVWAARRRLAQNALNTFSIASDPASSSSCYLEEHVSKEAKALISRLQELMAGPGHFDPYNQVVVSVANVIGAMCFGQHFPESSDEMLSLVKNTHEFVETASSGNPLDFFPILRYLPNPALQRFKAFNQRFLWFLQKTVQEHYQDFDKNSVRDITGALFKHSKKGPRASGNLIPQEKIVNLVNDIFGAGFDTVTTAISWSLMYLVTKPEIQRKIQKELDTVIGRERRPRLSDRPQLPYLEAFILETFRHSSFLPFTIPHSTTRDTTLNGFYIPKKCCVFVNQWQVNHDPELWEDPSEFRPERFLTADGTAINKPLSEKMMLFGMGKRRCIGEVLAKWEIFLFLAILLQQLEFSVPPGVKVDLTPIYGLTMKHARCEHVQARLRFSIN

Structure (SMILES)	activity, negative = inhibition	AC50
CNC(=O)c1ccc(-c2sc3nc(N4CCOCC4)c4c(c3c2N)CC(C)(C)OC4)o1	1.36%	
N#Cc1cccc(-c2nccc(NCc3cccnc3)n2)c1		0.251 µM (active)
CO/N=C(\C(=O)N[C@@H]1C(=O)N2C(C(=O)[O-])=C(C[N+]3(C)CCCC3)CS[C@@H]12)c1csc(N)n1	0.691% [at 25.6 µM]	
CN(C)c1ccc(-c2cc(N(C)Cc3ccco3)ncn2)cc1		0.316 µM (active)
COc1ccc2[nH]cc(CCNc3ncncc3-c3ccccc3C)c2c1		0.631 µM (active)
CCN1CCCCC(=N/O)/C(=N/O)CCCC1	-9.97% [at 11.4 µM]	
Cc1ccc(Nc2ccc(-n3ccnc3)nn2)cc1C		0.158 µM (active)
COc1ccc(C(=O)NCc2ccc(-c3nc4ccccc4s3)cc2)cc1		3.16 µM (active)
CCOC(=O)CCN1C(=O)[C@H]2[C@H]3[C@H](O)[C@H](O)C/C(=N/OCC(C)C)[C@@H]3CC[C@@H]2C1=O	-8.45% [at 11.4 µM]	
Cc1cccc(CNc2ccnc(-c3ccoc3)n2)c1		2 µM (active)
CNC(=O)c1sc(SC)cc1-c1ccc(Cl)cc1		0.355 µM (active)
C[C@H](CN(C)C)C(=O)c1ccccc1C(=O)O	-5.91% [at 11.4 µM]	
O=c1c(-c2ccccc2)nc2cnc(N3CCOCC3)nc2n1C[C@H]1CCCO1		3.16 µM (active)
Cc1sc(N/N=C/c2cccnc2)nc1-c1ccccc1		0.0631 µM (active)
O=C(CNC(=O)c1ccc([N+](=O)[O-])cc1)c1ccccc1	-9.2%	
N#CCCn1c(=O)c(-c2ccccc2)nc2cnc(OCc3ccccc3)nc21		3.16 µM (active)
N#Cc1cccc(-c2cncnc2-n2ccnc2)c1		15.8 µM (active)
CCCCn1nc2cc(C(=O)NCC3CC3)ccc2c1OCC	-28.4%	
CCOC(OCC)P(=O)(O)CCCNCc1ccc(Cl)c(Cl)c1	-38%	

Structure (SMILES)	activity, negative = inhibition	AC50
Cc1[nH]c2ccccc2c1-c1cc(-c2cc(-c3c(C)[nH]c4ccccc34)on2)no1		0.398 µM (active)
Cc1cnc(CNc2ccnc(-c3c(C)noc3C)n2)cn1		12.6 µM (active)
CCOC(=O)CCN1C(=O)[C@H]2[C@H]3[C@H](O)[C@H](O)C/C(=N/OC/C=C(\C)CCC=C(C)C)[C@H]3CC[C@@H]2C1=O	1.64% [at 11.4 µM]	
C#C[C@]1(O)CC[C@@H]2[C@H]3CCC4=Cc5oncc5C[C@]4(C)[C@@H]3CC[C@@]21C		10 µM (active)
C[C@@H](c1ccccc1)N1C(=O)[C@H]2[C@@H]3[C@H](O)[C@H](O)CC(=O)[C@H]3CC[C@H]2C1=O	6.67% [at 11.4 µM] and -2.18% [at 11.4 µM]	
C=CCOc1c(Br)cc(CNc2ccc(NC(=O)C(C)C)c(OC)c2)cc1OC		15.8 µM (active)
COc1ccc(N(CC(=O)NN=C2CCCC2)S(=O)(=O)c2ccccc2)cc1	-13.5%	
Cc1nc2ccccn2c1/C(O)=C1\C(=O)C(=O)N(CCCn2ccnc2)C1c1ccncc1 (stereo unspecified)	-11.6%	
c1ccc2c(c1)nnn2CN1CCOCC1	-8.08% [at 11.4 µM]	
COC(=O)N[C@H](c1ccccc1)[C@@]1(C)C[C@@H]1[C@@H](C)C(=O)Nc1ccc2ccccc2c1		12.6 µM (active)
CCCCNC(=O)C1CC(=O)N(CCC(C)C)C1 (stereo unspecified)	-12.7%	
CC(=C\C(=O)O)/C(=C/c1ccccc1)C(=O)O	-20.1%	
Cn1cc(C(=O)c2ccc(Cl)cc2Cl)cc1C(=O)O	-2.17%	
COc1ccc2[nH]c3c(NCCCN4CCCC4=O)ncnc3c2c1		11.2 µM (active)
CC(C)OC(=O)CN1CCN(C2c3ccccc3-c3ccccc32)CC1		12.6 µM (active)
O=C(CCc1nc(-c2ccccc2)no1)NCCc1ccccc1		2.82 µM (active)
C[C@H]1C[C@H]2[C@H]3CCC4=CC(=O)C=C[C@@]4(C)[C@]3(F)[C@H](O)C[C@]2(C)[C@@]1(O)C(=O)COP(=O)(O)O	2.48% [at 11.4 µM]	
COc1ccc(C(=O)N2CCC3(CC2)CN(C(=O)Nc2cccc(C#N)c2)C3)cc1	-4.75%	
O=C(O)c1cc(-c2ccncc2)nc2ccccc12	-9.92% [at 11.4 µM]	

Structure (SMILES)	activity, negative = inhibition	AC50
COC(=O)N1CCC2(CC1)CN(C(=O)Nc1cccc(C#N)c1)C2	14.1%	
O=C1C[C@H]2C(=O)[C@@H]1[C@@H](C(=O)O)[C@H]2C(=O)O	-11% [at 11.4 µM]	
O=C1[C@H]2CCn3c(=O)n(-c4ccccc4)c(=O)n3[C@H]2[C@H](O)[C@H]2O[C@@H]12	-2.61% [at 11.4 µM]	
Cc1cc2c(c(=O)o1)[C@H](O)[C@H]1O[C@@H]1C2=O	2.69% [at 11.4 µM]	
O=C(O)CNc1ccc(C(=O)O)cc1	-15.1% [at 11.4 µM]	
CCOc1ccc(C(=O)Cc2cc(OC)c(OC)cc2[N+](=O)[O-])cc1	-12.4%	
COC(=O)c1sccc1NC(=O)c1cc(-c2ccc(C)cc2C)nc2ccccc12	-22.7%	
CO[C@H]1OC[C@@]2(C)[C@@H]3C4=C(CN2C(=O)OC(C)(C)C)[C@H](C)[C@H](CO)[C@H](CO)[C@H]4CC[C@H]13	-18.6%	
O=[N+]([O-])c1nccn1C[C@H](O)CN1CCCCC1	4.83% [at 11.4 µM]	
COc1ccc(C(=O)N2CCC3(CCN(C)CC3)CC2)cc1	-19.3%	
COCCn1c(=O)c(-c2ccccc2)nc2cnc(Nc3ccccc3)nc21		5.01 µM (active)
C=CCSc1nc2ccccc2n1C(=O)/C=C/c1cc(OC)c(OC)c(OC)c1		7.08 µM (active)
COc1ccc(N2CC(C(=O)OCC(=O)c3cccc(OC)c3)CC2=O)cc1 (stereo unspecified)		20 µM (active)
Cc1ccccc1-c1nccc(NCc2cccs2)n1		0.501 µM (active)
O=S(=O)(C[C@H](O)C(Cl)(Cl)Cl)NNc1ccccc1	0.811% [at 2.29 µM]	
O=C(N/N=C/c1ccc(Sc2nc3ccccc3s2)c([N+](=O)[O-])c1)c1ccccn1	-13.5%	
COc1ccc(Nc2nc(N)nc(CSc3n[nH]c(-c4ccccc4)n3)n2)cc1		15.8 µM (active)
CSc1nncc(/C(C)=N\Nc2ccccc2)n1		12.6 µM (active)
